Laboratory results taken from PubChem BioAssay (NCI).
Where “and” joins values, the source holds several entries; their conditions need not be identical. Equal entries are not always repeated. The panel holds about 83,000 compounds, 20% with a hit somewhere; the sample as a whole holds those more often.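 96-well plates, one dose, 48 hours. Percent growth reported; active if below 10.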 Calls of active or inactive are those of the source.

Key:
Test in all cases: NCI-60 one-dose screen, 48 h (100 = growth as untreated, 0 = no growth, -100 = all killed)
Conditions in all cases: 10 µM unless noted
[1] = system: NCI-H23 lung
[2] = system: NCI-H226 lung
[3] = system: NCI-H322M lung
[4] = system: HOP-62 NSCLC
[5] = system: NCI-H460 lung
[6] = system: HOP-92 NSCLC
[7] = system: NCI-H522 lung
[8] = system: A549/ATCC NSCLC
[9] = system: 786-0 renal
[10] = system: COLO 205 colon
[11] = system: DU-145 prostate
[12] = system: K-562 leukemia
[13] = system: MALME-3M melanoma
[14] = system: MDA-MB-231 breast
[15] = system: RXF 393 renal
[16] = system: SF-268 CNS
[17] = system: SF-295 CNS
[18] = system: SF-539 CNS
[19] = system: UACC-257 melanoma
[20] = system: M14 melanoma

Measured: growth

O=C(CCCOc1ccc(Br)cc1)Nc1ncc(Cc2ccc(F)cc2)s1
inactive: [1] 86.5% | [2] 88.8% | [3] 78.5% | [4] 75.3% | [5] 90.4% | [6] 58% | [7] 75.1% | [8] 84.8% | [9] 86.3% | [10] 63.3% | [11] 79.8% | [12] 37.1% | [13] 73.1% | [14] 79.5% | [15] 69.2% | [16] 73% | [17] 68.9% | [18] 68.3% | [19] 93.4% | [20] 51%

N#Cc1cc(-c2ccnc(Nc3ccc(NC(=O)CCl)cc3)n2)ccc1N1CCCC1
inactive: [3] 53.4% | [6] 28.4% | [11] 17.1%
active: [1] -31.3% | [2] -12.4% | [4] -4.87% | [5] -35.9% | [7] -41.3% | [8] -26.7% | [9] -14.6% | [10] -59.6% | [12] 2.55% | [13] -68.5% | [14] -31.8% | [15] -79.3% | [16] -8.99% | [17] -26.9% | [18] -94.4% | [19] 3.7% | [20] -40.9%

COc1ccc2c(O)c(/C=C3\N=Nc4nc(C)ccc43)oc2c1CC1CCNCC1
inactive: [1] 67.2% | [2] 57.5% | [3] 80.8% | [4] 64.3% | [5] 79.3% | [6] 39.2% | [7] 43.4% | [8] 68.2% | [9] 54.1% | [10] 78.4% | [11] 87.9% | [12] 49.3% | [13] 19.1% | [14] 34.6% | [16] 67.4% | [17] 90% | [18] 55.9% | [19] 74.5% | [20] 35.4%
active: [15] -0.196%

CCN1C(=O)N(c2ccccc2)C2NC(=S)N(/N=C/C=C/c3ccccc3)C21 (stereo not given)
active: [2] 2.92% | [5] 8.06% | [10] -8.16% | [11] 8.79% | [12] 8.8% | [15] 9.01% | [17] 2.91% | [18] -27% | [20] 0.94%
inactive: [1] 21.1% | [3] 50.4% | [4] 37.9% | [6] 28.8% | [7] 14.8% | [8] 24.9% | [9] 37.2% | [13] 45.8% | [14] 15.7% | [16] 31.9% | [19] 39.5%

Nc1nc(Nc2ccc(F)cc2)nn1C(=O)c1cc(Cl)ccc1Cl
inactive: [1] 71.9% | [2] 80.9% | [3] 66.4% | [4] 85.4% | [5] 69.4% | [6] 75.1% | [7] 87.8% | [8] 75.2% | [9] 72.9% | [10] 83.8% | [11] 78.8% | [12] 97.4% | [13] 108% | [14] 88.2% | [15] 21.8% | [16] 74.9% | [17] 94.3% | [18] 72.8% | [19] 106% | [20] 86.8%

COc1ccc(C2Nc3nc(SC)nc(N)c3N=C3c4ccccc4CCC32)cc1 (stereo not given)
inactive: [1] 72.4% | [2] 107% | [3] 109% | [4] 102% | [5] 86.7% | [6] 50.7% | [7] 90.9% | [8] 102% | [9] 93.6% | [10] 112% | [11] 70.9% | [12] 84.5% | [13] 108% | [14] 83.5% | [15] 122% | [16] 73.4% | [17] 105% | [18] 90.5% | [19] 122% | [20] 92.7%

O=Nc1c(O)ccc2ccccc12
-51.3% (active) and 80.8% (inactive): [19]
inactive: [1] 89.7% | [2] 93.2% and 97.4% | [3] 97.1% | [4] 117% and 101% | [5] 96.4% and 106% | [6] 66% and 87.1% | [7] 41.8% and 86.2% | [8] 72.2% and 100% | [9] 92.1% and 104% | [10] 71.1% and 110% | [11] 83.9% and 113% | [12] 51% and 87.7% | [13] 33.3% and 122% | [14] 57.4% and 62.7% | [15] 80.5% and 102% | [16] 49.6% and 103% | [17] 91.3% and 109% | [18] 94.9% and 104% | [20] 49.6% and 104%

CN1CCN(c2ccc(/C=C/C(=O)c3ccc(O)cc3)cc2)CC1
inactive: [1] 93.9% | [2] 97% | [3] 101% | [4] 97.7% | [5] 101% | [6] 74.8% | [7] 88% | [8] 97.7% | [9] 98.8% | [10] 113% | [11] 93.2% | [12] 90.1% | [13] 99% | [14] 94.8% | [15] 95.3% | [16] 95.8% | [17] 95.1% | [18] 91.9% | [19] 96.1% | [20] 95.8%

Cc1ccc2[nH]c(=S)[nH]c(=O)c2c1
inactive: [1] 100% | [2] 102% | [3] 102% | [4] 99.4% | [5] 106% | [6] 93.4% | [7] 94.7% | [8] 98.9% | [9] 94.9% | [10] 117% | [11] 109% | [12] 97.1% | [13] 102% | [14] 109% | [15] 104% | [16] 100% | [17] 104% | [18] 99.7% | [19] 101% | [20] 101%

O=C(NNC(=S)Nc1ccccc1)c1ccncc1
inactive: [1] 102% | [2] 105% | [3] 108% | [4] 106% | [5] 118% | [6] 90.2% | [7] 97.3% | [8] 107% | [9] 98.5% | [10] 128% | [11] 115% | [12] 106% | [13] 108% | [14] 111% | [15] 114% | [16] 105% | [17] 110% | [18] 100% | [19] 110% | [20] 107%

COc1ccc(-c2ccc(-c3ccc(C(=N)N)cn3)s2)cc1Cl
active: [1] -57.5% | [3] -97.1% | [4] -50.5% | [5] -93% | [6] -76.8% | [7] -44.2% | [8] -58.2% | [9] -61.3% | [10] -51.7% | [11] -47% | [12] -47.8% | [13] -88% | [14] -77.9% | [16] -30.5% | [17] -80.9% | [18] -93.5% | [19] -60.8% | [20] -81.7%
inactive: [2] 88.1% | [15] 64.5%

Clc1ccc2c(c1)N(c1ncnc3ccc(-c4cnc5[nH]ccc5c4)cc13)CC2
inactive: [1] 40.6% | [2] 40.9% | [3] 41.3% | [4] 13.8% | [5] 16.5% | [6] 14.8% | [7] 30.6% | [8] 21.4% | [9] 24.5% | [10] 45.1% | [11] 27.6% | [14] 35.6% | [16] 39.8% | [17] 19.7% | [18] 27.5% | [19] 34.4%
active: [12] 5.53% | [13] 7.46% | [15] 4.78% | [20] 8.89%

COC(=O)N/N=C/c1c[n+]([O-])c2ccccc2[n+]1[O-]
active: [10] -45.4%
inactive: [1] 98.6% | [2] 109% | [3] 98.3% | [4] 22.7% | [5] 105% | [6] 96.5% | [7] 92.9% | [8] 93.1% | [9] 93.8% | [11] 114% | [12] 103% | [13] 108% | [14] 110% | [15] 125% | [16] 106% | [17] 93.4% | [18] 101% | [19] 95.1% | [20] 106%

COC1=CC(=O)C(OC)=C(O)C1=O
inactive: [1] 99.1% | [2] 102% | [3] 93.8% | [4] 97.9% | [5] 106% | [6] 106% | [7] 96.5% | [8] 105% | [9] 95.7% | [10] 103% | [11] 109% | [12] 103% | [13] 97.7% | [14] 100% | [15] 104% | [16] 107% | [17] 102% | [18] 92.4% | [19] 97.4% | [20] 97.2%
